# Sm TGR inh: S. mansoni TGR enzyme inhibition; purified TGR, DTNB reduction, TNB absorbance 405 nm; Potency, µM (doses to about 114 µM), for inactives: top-dose activity change, negative = inhibition, most hits filed as inhibitors; hit rate 3% among 360,000; AID 485364; note: nearly all actives have a fitted effect of over 60% in size
#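 First, TGR (20 nM dispensed) and NADPH were mixed with compound. Second, a 15 min room-temperature incubation followed. Third, further NADPH and then DTNB were added to start the reaction. Finally, TNB absorbance was monitored kinetically.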
# FMDV antiviral: foot and mouth disease virus antiviral activity | FMDV antiviral cell-based qHTS | Potency, µM (top dose mostly 57.9 µM), for the others: top-dose activity change, negative = inhibition, most hits filed as inhibitors | hit rate 1.2% among 410,000 | AID 1159524; calls by dose curve; tested in HEK293T cells; note: read-out not given here; nearly all actives have a fitted effect of over 45% in size
# TbPYK inhibitor: T. brucei pyruvate kinase inhibition | hit rate 0.12% among 410,000 | Q57TT1 | TbPYK enzyme, Kinase-Glo Plus ATP luminescence, 45 min | AID 624173 | Potency, µM (titrated, usually from 76.8 µM), without a hit: at the top dose activity, negative = inhibition, hits mostly inhibitors; note: nearly all actives have a fitted effect of over 50% in size
#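 Luminescent Kinase-Glo Plus end-point after 45 min room-temperature reaction of T. brucei pyruvate kinase started with 130 uM ADP (final). Buffer TEA 50 mM pH 7.2 with KCl, MgCl2, BSA, Tween-20; titration-based qHTS with fitted concentration-effect curves.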
# RE007 growth inh: less growth of the S. pombe RE007 Vpr strain; S. pombe RE007 Vpr strain, BacTiter-Glo ATP luminescence, 24 h; Potency, µM (series often up to 92.2 µM), for inactives: top-dose activity change, negative = less growth, actives largely listed as inhibitors; hit rate 0.21% among 360,000; AID 651644; active = well fitted falling curve with a large enough effect; inconclusive = small, poorly fitted or top-dose-only effect; inactive = no such curve, though single readings can be large or run the other way; note: nearly all actives have a fitted effect of over 50% in size
#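 Fission yeast RE007 carrying one integrated HIV-1 vpr copy, seeded at OD 0.01 in PMG+AL medium with 23 nL pinned compound. Grown 24 h at 30 degrees; viability read by BacTiter-Glo luminescence after 5 min.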
# Numbers without * were called inactive; ? = inconclusive; / = not tested or not shown; [ ] = remark or other dose. Only some compounds are listed: those with a hit (about 3.7% of all), similar ones and a draw of the others. Unless noted, calls come from the whole dose curve; as a rule, active = well fitted curve in the direction sought with a large enough effect; inconclusive = small, poorly fitted or top-dose-only effect, or another doubt; inactive = no such curve, though single readings can be large; an effect the other way counts as inactive or inconclusive. % is set by controls: 0 for no effect and ±100 for the full control effect; potency is the fitted concentration of half-maximal effect.
SMILES,Sm TGR inh,FMDV antiviral,TbPYK inhibitor,RE007 growth inh
CCC12CN3CC(CC)(CN(C1)C3c1c[nH]c3ccccc13)C2=O (configuration not stated),0%,-28%,2%,/
Nc1nc(CCl)nc(Nc2ccccc2)n1,40µM*,38%,2%,-10%
CCOC(=O)N1CCN(Cc2ccc3c(c2)CN(C(=O)c2cc(-c4ccccc4)no2)CCO3)CC1,/,25µM*,/,/
Nc1ccc2ccc3cccc[n+]3c2c1,32µM*,-9%,-8%,-1%
COc1ccc(Cn2c(=O)n(-c3ccc(F)c(Cl)c3)c(=O)c3c2c2cc(OC)ccc2n3C)cc1,1%,-14%,-3%,/
COCC(=O)Nc1cc(C(=O)N2CCCCC2c2nccn2C)cc2nc(-c3ccccc3)n(C)c12 (configuration not stated),/,4%,/,/
COc1cc2c(cc1OC)C(c1ccc(-c3ccc(Cl)c(Cl)c3)o1)=NCC2,?,18µM*,-28%,32µM*
CN(C)CC(C)(O)c1ccc2c(c1)CN(C(=O)c1ccc(-n3cccn3)cc1)CCO2 (configuration not stated),/,-1%,/,/
CC1CCCN(c2ncnc3c2cnn3-c2ccc(Cl)cc2)C1 (configuration not stated),12%,25µM*,-11%,0%
COC(=O)c1ccccc1NC1=C/C(=N\S(=O)(=O)c2ccc(C(=O)O)cc2)c2ccccc2C1=O,14µM*,?,-5%,?
Cn1c(Cc2csc(N)n2)nnc1SCC(=O)NC1CCCCC1,40µM*,17%,-7%,24%
O=C(CSc1nnc(-c2cccnc2)n1Cc1ccco1)c1ccccc1,-31%,-4%,-21%,1%
COc1ccc(C2CC23N=C(c2ccccc2)OC3=O)cc1 (configuration not stated),22µM*,22µM*,-10%,24%
COc1ccc(CCNC(=O)c2noc(C(C)C)c2[N+](=O)[O-])cc1OC,35µM*,-4%,-10%,-6%
Cc1ccc(C(=O)COC(=O)c2cccs2)cc1,-5%,22µM*,-14%,-25%
COc1cc(OC)c(OC)cc1/C=C/c1cc(C(=O)O)c2ccccc2n1,-11%,-4%,-6%,-8%
CCOC(=O)c1c(C)[nH]c(C)c1S(=O)(=O)N1CCC(C(=O)NCc2ccccc2)CC1,6%,23%,-2%,/
Cc1csc(NC(=O)c2cc3c(s2)CCCC3)n1,2%,-63%,-1%,/
CC(=O)N1CCN(CC(=O)Nc2ccccc2Sc2ccc(Cl)cc2)CC1,5%,?,2%,-22%
COc1ccc(NC(=O)c2nc(S(=O)(=O)Cc3ccc(C)cc3)ncc2Cl)cc1,?,?,-3%,/
Oc1ccc(/C=N/N2CCCCC2)cc1O,2.8µM*,23%,-12%,-8%
COc1cc2c(cc1OC)C1O[C@](CCCCN3C(=O)c4ccccc4C3=O)(C2)OC2=C1C(=O)CC(C)(C)C2,4.5µM*,/,/,/
COC(=O)c1c(C)oc2ccc(N(C(=O)Oc3ccccc3)S(=O)(=O)c3ccc(C(C)(C)C)cc3)cc12,-1%,-24%,2%,/
COc1ccc(CCNC(=O)Cn2c(=O)cc(C(F)(F)F)c3c(C)nn(C)c32)cc1OC,1%,-10%,4%,/
CCC(O)CNC(=O)c1cnn(-c2nccc(-c3cc(C)sc3C)n2)c1C1CC1 (configuration not stated),/,36%,/,/
SMILES,Sm TGR inh,FMDV antiviral,TbPYK inhibitor,RE007 growth inh
COc1ccccc1CN(C)C(=O)c1ccc2c(c1)NC(=O)CS2,9%,12%,-2%,5%
O=C(Nc1cccnc1)c1ccc(S(=O)(=O)c2ccc(Cl)cc2)cc1,-6%,28µM*,0%,2%
Cc1oc(-c2ccccc2NC(=O)C2CCCO2)nc1CNC(=O)c1[nH]c2c(C)ccc(C)c2c1C (configuration not stated),/,-14%,/,/
CC(=O)c1ccc(NC(=O)c2ccc(C)c(S(=O)(=O)N3CCOCC3)c2)cc1,-3%,?,-2%,-19%
CSc1cccc(CNC(=O)CC2C(=O)NCCN2CC(C)(C)C)c1 (configuration not stated),40µM*,11%,-3%,4%
CCCCN(CC)CCNC(=O)Cn1c(=O)c2cccn2c2cccnc21,-2%,-12%,-4%,/
Nc1ccc(C(=O)OCc2ccncc2)cc1[N+](=O)[O-],-14%,14%,-2%,-4%
CNC(=O)c1cc(Oc2ccc(NC(=O)Nc3ccc(Cl)c(C(F)(F)F)c3)cc2)ccn1,-12%,20µM*,1%,1%
O=C(C1=C[C@H](c2csc3ccccc23)C[C@H](OCCCCO)O1)N1CCN(Cc2ccccc2)CC1,18µM*,?,-3%,-12%
O=C(CN1CCN(Cc2ccccc2F)C1=O)NCc1ccco1,28µM*,-1%,3%,-2%
CN1CCN(c2ncc3ncc(=O)n(Cc4cccs4)c3n2)CC1,/,-5%,-9%,/
CCC(CC)c1nn2c(=O)cc(COc3ccc(NC(=O)c4ccc(C)cc4)cc3)nc2s1,1%,-23%,-5%,/
COc1ccc(/C=C/c2cc(C(=O)O)c3ccccc3n2)cc1,-2%,2.8µM*,-10%,?
Cc1ccc(-c2nc3cnccn3c2Nc2ccc3c(c2)OCO3)o1,50µM*,-28%,-12%,2%
Cc1ccc(CSC2=Nc3ccccc3C3=NC(CC(=O)NCc4ccco4)C(=O)N23)cc1 (configuration not stated),35µM*,38%,1%,5%
O=C(c1ccco1)N1CCN(Cc2cc(=O)oc3cc(O)ccc23)CC1,45µM*,-11%,-4%,-11%
CCCC[C@@H](CC)COC(=O)C[C@H](C(=O)OC[C@H](CC)CCCC)S(=O)(=O)O,/,/,-7%,/
CCC1Oc2ccccc2N(CC(=O)NCc2cc(OC)ccc2OC)C1=O (configuration not stated),5%,-11%,3%,/
CCCCCCNC(=O)N[C@H](Cc1ccc(O)cc1)C(=O)NCCC[C@H]1CN2C(=NC[C@H]2CCC)N1CC1CCC1,5µM*,/,/,/
O=S(=O)(c1ccc(F)cc1)c1snnc1-c1ccccc1,35µM*,?,2%,-12%
COc1ccccc1N1CCN(S(=O)(=O)c2c(C)sc3ncn(CC(=O)Nc4ccc(C)cc4Br)c(=O)c23)CC1,1%,8%,0%,/
O=C(/C=C/c1ccc([N+](=O)[O-])cc1)c1ccccc(=O)c1O,/,13µM*,-7%,-25%
[O-][n+]1cccc2c(Br)cc(Br)c(O)c21,7.9µM*,-19%,-11%,?
Cn1c(/C=C/c2cccc([N+](=O)[O-])c2)c([N+](=O)[O-])c(=O)n(C)c1=O,-14%,13µM*,-5%,-7%
N#C/C(=C\c1ccc(O)c(O)c1)C(=O)OCCc1cccs1,/,-4%,/,/
CCOc1ccc(N2C(=O)CC(NC3CCN(C(=O)c4ccc(F)cc4)CC3)C2=O)cc1 (configuration not stated),18µM*,-11%,1%,?
Cc1ccc(NC(=O)c2ccc(N3CCOCC3)c([N+](=O)[O-])c2)cc1S(=O)(=O)N1CCOCC1,5%,13µM*,7%,-13%
O=C(NCc1nnc2n1CCN(Cc1ccnc3ccccc13)CC2)c1cccc(F)c1,/,-1%,/,/

# Bioassay records deposited in PubChem by National Center for Advancing Translational Sciences (NCATS).
